Results from PubChem BioAssay AID1159580 (chemical genetic matrix, 2015).
Values joined by “and” are separate entries in the source; they are usually repeats but may differ in a detail not shown here. Identical values can stand only once. The campaign covered roughly 5,500 compounds. About 2,000 (36%) were called active. Roughly 18% stayed inconclusive and do not appear here. Rule as the data show it: active = normalized growth mostly below about 0.91 (no sharp cut-off); inconclusive = no clear call, values can overlap the other calls; inactive = mostly above about 0.92. Some of the results follow.

Assay: chemical genetic growth profiling, strain panel (AID 1159580);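 also: tested at 20 µM; growth read once vehicle control cultures reached saturation at 30 °C; 1 = growth at the plate median or of vehicle wells; lower values mean less growth of the strain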
Settings: S. cerevisiae deletion strains, growth OD

Measured: normalized growth

COc1cc2c(cc1OC)Cc1cc(OC)c(OC)cc1Cc1cc(OC)c(OC)cc1C2
inactive: locus YAL021C, strain ccr4, hits give low values 1.03 | locus YAL026C, strain drs2, hits give low values 1.04 | locus YAL030W, strain snc1, hits give low values 1.03 | locus YBL061C, strain skt5, hits give low values 1.03 | locus YBR009C, strain hhf1, hits give low values 1.03 | locus YBR021W, strain FUR4, hits give low values 1.02 | locus YBR023C, strain chs3, hits give low values 1.03 | locus YBR171W, strain sec66, hits give low values 1.05 | locus YBR229C, strain ROT2, hits give low values 1.02 | locus YBR231C, strain swc5, hits give low values 1.04 | locus YBR279W, strain paf1, hits give low values 1.02 | locus YCL011C, strain gbp2, hits give low values 1.04 | locus YCL016C, strain dcc1, hits give low values 1.03 | locus YCL029C, strain bik1, hits give low values 1.02 | locus YCL061C, strain MRC1, hits give low values 1.02 | locus YCL069W, strain vba3, hits give low values 1.02 | locus YCR088W, strain abp1, hits give low values 1.02 | locus YDL005C, strain med2, hits give low values 1.03 | locus YDL035C, strain GPR1, hits give low values 1.01 | locus YDL040C, strain nat1, hits give low values 1.05 | locus YDL074C, strain BRE1, hits give low values 1.03 | locus YDL101C, strain DUN1, hits give low values 1.02 | locus YDL134C, strain PPH21, hits give low values 1.02 | locus YDL185W, strain tfp1, hits give low values 1.02 | locus YDL192W, strain arf1, hits give low values 1.05 | locus YDR001C, strain nth1, hits give low values 1.02 | locus YDR069C, strain doa4, hits give low values 1.04 | locus YDR101C, strain arx1, hits give low values 1.07 | locus YDR137W, strain rgp1, hits give low values 1.08 | locus YDR150W, strain NUM1, hits give low values 0.978 | locus YDR159W, strain sac3, hits give low values 1.05 | locus YDR162C, strain NBP2, hits give low values 1.03 | locus YDR195W, strain ref2 1.01 | locus YDR297W, strain sur2, hits give low values 1.03 | locus YDR318W, strain mcm21, hits give low values 1.02 | locus YDR334W, strain swr1, hits give low values 1.02 | locus YDR335W, strain msn5, hits give low values 1.03 | locus YDR388W, hits give low values 1.03 | locus YDR392W, strain spt3, hits give low values 0.993 | locus YDR502C, strain sam2, hits give low values 1.03 | locus YEL003W, strain gim4, hits give low values 1.04 | locus YEL037C, strain rad23, hits give low values 1.02 | locus YEL061C, strain CIN8 (second series), hits give low values 1.03 | locus YEL061C, strain CIN8, hits give low values 1.01 | locus YER015W, strain faa2, hits give low values 1.03 | locus YER016W, strain bim1, hits give low values 1.02 | locus YER110C, hits give low values 1.03 | locus YER111C, strain swi4, hits give low values 1.03 | locus YER155C, strain BEM2 (second series), hits give low values 1.03 | locus YER155C, strain BEM2, hits give low values 1.01 | locus YER167W, strain BCK2, hits give low values 1.01 | locus YFR010W, strain ubp6, hits give low values 1.05 | locus YGL078C, strain dbp3, hits give low values 1.03 | locus YGL086W, strain mad1, hits give low values 0.979 | locus YGL167C, strain pmr1, hits give low values 1.04 | locus YGL173C, strain kem1, hits give low values 1.04 | locus YGL227W, strain vid30, hits give low values 1.04 | locus YGL240W, strain doc1, hits give low values 1.03 | locus YGL248W, strain PDE1, hits give low values 1.02 | locus YGL253W, strain hxk2, hits give low values 1.02 | locus YGR078C, strain PAC10, hits give low values 1.02 | locus YGR135W, strain pre9, hits give low values 1.06 | locus YGR252W, strain gcn5, hits give low values 1.05 | locus YHR013C, strain ard1, hits give low values 1.05 | locus YHR027C, strain rpn1, hits give low values 1.04 | locus YHR030C, strain SLT2, hits give low values 1.01 and 1.02 | locus YHR079C, strain IRE1 (second series), hits give low values 1.02 | locus YHR079C, strain IRE1, hits give low values 1.06 | locus YHR094C, strain hxt1, hits give low values 1.03 | locus YHR129C, strain ARP1, hits give low values 1.01 | locus YHR142W, strain chs7, hits give low values 1.03 | locus YHR200W, strain rpn10, hits give low values 1.03 | locus YIL066C, strain RNR3, hits give low values 1.01 | locus YIL073C, strain SPO22, hits give low values 1.04 | locus YIL125W, strain kgd1, hits give low values 1.04 | locus YIR030C, strain dcg1, hits give low values 1.02 | locus YJL092W, strain hpr5, hits give low values 1.03 | locus YJL095W, strain BCK1 (second series), hits give low values 1.02 | locus YJL095W, strain BCK1, hits give low values 1.02 and 1.03 | locus YJL115W, strain asf1, hits give low values 1.04 | locus YJL129C, strain trk1, hits give low values 1.05 | locus YJL134W, strain LCB3, hits give low values 0.998 | locus YJL154C, strain vps35, hits give low values 1.01 | locus YJL164C, strain tpk1, hits give low values 1 | locus YJL166W, strain qcr8, hits give low values 1.03 | locus YJL168C, strain set2, hits give low values 1.03 | locus YJL187C, strain SWE1 (second series), hits give low values 1.03 | locus YJL187C, strain SWE1, hits give low values 1.03 | locus YJR043C, strain POL32, hits give low values 1
